# In the supplement of paper PMC11026393:
# System: H1299
# Assay: difference in mean normalized H2B-mRuby nuclear fluorescence intensity relative to DMSO control (normalized intensity difference (DMSO = 0)); higher = stronger increase in transgene reporter fluorescence
# Settings: 24 h
# Experimental: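 Cancer cell lines stably expressing H2B-mRuby2 from a lentiviral PGK promoter were treated with each drug for 24 h and imaged on a Leica DMI8 (ex 541-551 / em 565-605 nm). Nuclei were segmented in CellProfiler. The value is the difference in mean per-nucleus normalized H2B-mRuby intensity versus DMSO-treated cells (about 3 repeats x 4 fields). Doxorubicin is itself fluorescent. Dasatinib is in nM.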
Compound,difference (concentration: 0.1),difference (concentration: 0.5),difference (concentration: 1),difference (concentration: 5),difference (concentration: 10),difference (concentration: 25),difference (concentration: 100),difference (concentration: 500)
Cc1sc2c(c1C)C(c1ccc(Cl)cc1)=N[C@@H](CC(=O)OC(C)(C)C)c1nnc(C)n1-2 (concentration unit: uM),0.176,0.367,0.441,0.532,0.625,–,–,–
CN[C@@H]1C[C@H]2O[C@@](C)([C@@H]1OC)n1c3ccccc3c3c4c(c5c6ccccc6n2c5c31)C(=O)NC4 (concentration unit: nM),–,–,–,-0.113,-0.185,-0.17,0.0873,0.138
